Among the data in PubChem BioAssay (EPA / NIEHS) are outcome and AC50 values, retold here.

Active and inactive are the calls of the source. The calls were made as follows: active = hit-call score of the fitted dose curve at least 0.9, where 1 is the maximum; inactive = score below 0.9.

Read-out in this assay: Matrix Metallopeptidase 1 (MMP1), MMP1 (gene 4312)
The experiment in a line: BSK_hDFCGF_MMP1: BioMAP Diversity Plus: hDFCGF Assay for Matrix Metallopeptidase 1 (MMP1) Biomarker Activity (AID 2283064). The settings on record: primary human foreskin fibroblasts; actives raise or lower the signal. On the procedure: BSK_hDFCGF is a cell-based, multiplexed-readout assay that uses foreskin fibroblast, a human skin primary cell, with measurements taken at 24 hours after chemical dosing in a 96-well plate.BSK_hDFCGF_MMP1 is an assay component measured in the BSK_hDFCGF assay. It measures MMP-1 antibody related to regulation of gene expression using ELISA technology.Data from the assay component BSK_hDFCGF_MMP1 was analyzed into 1 assay endpoint. This assay endpoint, BSK_hDFCGF_MMP1, was analyzed with bidirectional fitting relative to DMSO as the negative control and baseline of activity. Using a type of binding reporter, gain or loss-of-signal activity can be used to understand changes in the signaling as they relate to the gene MMP1. Furthermore, this assay endpoint can be referred to as a primary readout, because this assay has produced multiple assay endpoints where this one serves a signaling function. To generalize the intended target to other relatable targets, this assay endpoint is annotated to the protease intended target family, where the subfamily is matrix metalloproteinase.
The levels of cell surface (or secreted, indicated by the prefix "s") biomarker endpoints were measured by ELISA. Overt cytotoxicity to cells in confluent adherent cultures (all systems other than the BT system) was assessed by measuring total protein levels using sulforhodamine B (SRB) staining in parallel cultures at the time of biomarker measurements, indicated as SRB endpoints. For proliferation assays for adherent cell types, individual cell types are cultured at sub-confluence and relative cell numbers quantified by SRB staining at time points optimized for each system (48 h: 3C and CASM3C systems; 72 h: BT and HDF3CGF systems; 96 h: SAg system). SRB was performed by staining cells with 0.1% SRB after fixation with 10% TCA and reading wells at 560 nm.Viability and proliferation of PBMC (T cells) was quantified by Alamar Blue reduction for the SAg and BT systems. For PBMC viability (referred to as PBMC Cytotoxicity within the assay endpoint names), cells were plated (75,000/well in a 96-well plate) and then chemical samples added for 1 h before addition of activators, SEB and TSST-1 (20 ng/mL final concentration each). Cells were incubated for 90 h. Then, Alamar Blue (20 uL/well) (Invitrogen, Cat DAL1100) was added for 6 h, and the plates were read with a fluorescence microplate reader at 546/580 nm (excitation/emission). For PBMC proliferation, cells were plated and activated as above but incubated for only 16 h prior to addition of Alamar Blue. Plates were read after 6 h.
As for `CC(=O)OC1CC(C)OC(C)O1` (stereo not given), the result was inactive.

On to `CC(C)OC(=O)C(C)(C)Oc1ccc(C(=O)c2ccc(Cl)cc2)cc1`, for which the outcome was inactive.

In the case of `Cc1cc(SC2=C(O)C[C@@](CCc3ccc(N)cc3)(C(C)C)OC2=O)c(C(C)(C)C)cc1CO`, the outcome was inactive.

Consider `Oc1ccccc1O`, for which the outcome was inactive.

In the case of `CCCCC(CC)CO` (stereo not given), the outcome was inactive.

On to `CC(C)c1cccc(C(C)C)c1NC(=O)NS(=O)(=O)c1cc(C(C)(C)O)co1`, for which the result was inactive.

A word on the AC50: it is the concentration at which the activity in the assay is half-maximal. Turning to `NC(=Nc1ccccc1)Nc1ccccc1`, the AC50 was 3.71 µM (active).

For `CC(C)NCC(O)c1ccc(O)c(O)c1` (stereo not given), the result was inactive.

Take `CCc1nc(N)nc(N)c1-c1ccc(Cl)cc1`: the outcome was inactive.

Regarding `COC(=O)[C@H]1[C@H]2C[C@@H]3c4[nH]c5cc(OC)ccc5c4CCN3C[C@H]2C[C@@H](OC(=O)c2cc(OC)c(OC)c(OC)c2)[C@@H]1OC`, the outcome was inactive.

With `CC(C)(O)c1ccc(CNC(=O)c2cccnc2Oc2ccc(F)cc2)cc1`, the result was inactive.

Consider `C=CCCCCCCCCCCCC`, for which the outcome was inactive.

With `CC(C)c1cccc(C(C)C)c1`, the result was inactive.

`OCC(O)CO`: the outcome was inactive.

As to `Nc1nc(=S)c2[nH]cnc2[nH]1`, the AC50 was 24.8 µM (active).

`COc1ccc(OC(F)(F)F)cc1CN[C@H]1CCCN[C@H]1c1ccccc1`: the outcome was inactive.

Turning to `O=[Si]=O`, the result was inactive.

For `C=CCc1ccc(OC)c(OC)c1`, the outcome was inactive.

Turning to `CCCCCCCCCC[N+](C)(C)[O-]`, the outcome was inactive.

Regarding `Cc1occc(=O)c1O`, the outcome was inactive.

As to `Cc1ccc(C(C)(C)C)c(O)c1`, the result was inactive.

Consider `Cc1cn([C@H]2C=C[C@@H](CO)O2)c(=O)[nH]c1=O`, for which the outcome was inactive.

For the molecule `C/C=C/C=C/C(=O)O`, the result was inactive.

As for `C/C=C/c1ccc(OC)cc1`, the outcome was inactive.

Turning to `O=Cc1ccccc1C=O`, the outcome was inactive.

On to `CN(C)CCCN(C)CCCN(C)C`, for which the result was inactive.

In the case of `COc1ccc(C(=O)Nc2nc3ccccc3c(NCc3ccccc3)c2C#N)cc1`, the result was inactive.

For `COC(=O)CCC(=O)OC`, the result was inactive.

As to `O=C1OC(c2ccc(O)cc2)(c2ccc(O)cc2)c2ccccc21`, the outcome was inactive.

Take `O=C1O[C@H]([C@H](O)CO)C(O)=C1O`: the result was inactive.

In the case of `NC=O`, the result was inactive.

`O=C(O)c1cccnc1`: the result was inactive.

Consider `CC1=C(C)S(=O)(=O)CCS1(=O)=O`, for which the outcome was inactive.

As to `Oc1ccc(O)cc1`, the AC50 is 33 µM (active).

Consider `O=C1c2c(O)cccc2Cc2cccc(O)c21`, for which the result was inactive.

In the case of `CCCCC(CC)COC(=O)CCCCCCCC(=O)OCC(CC)CCCC` (stereo not given), the outcome was inactive.

For `COC(=O)CCCC(=O)OC`, the result was inactive.

For `OCC(CO)n1cnc(-c2ccc(F)cc2)c1-c1ccnc(Oc2ccccc2)n1`, the AC50 was 0.909 µM (active).

With `CC(=O)S[C@H](C(=O)N[C@H]1Cc2ccccc2[C@H]2CCC[C@@H](C(=O)O)N2C1=O)C(C)C`, the outcome was inactive.

In the case of `CC(N)=O`, the outcome was inactive.
